Source: PubChem (National Center for Advancing Translational Sciences (NCATS))
This is a sample that favours compounds with a hit; in the whole collection about 7% have one here.
KAT2A inh: blocks human GCN5L2 histone acetyltransferase. Q92830. GCN5L2 HAT assay, ThioGlo1 CoA-SH fluorescence. Potency, µM (titrated, usually from 58.9 µM), inactives show at the top dose activity change, negative = inhibition, actives largely listed as inhibitors. 390,000 compounds, 0.21% hits. AID 504327; note: potency is the fitted concentration of half-maximal effect; % is set by controls: 0 for no effect and ±100 for the full control effect
Target sequence (Q92830 whole entry, looked up): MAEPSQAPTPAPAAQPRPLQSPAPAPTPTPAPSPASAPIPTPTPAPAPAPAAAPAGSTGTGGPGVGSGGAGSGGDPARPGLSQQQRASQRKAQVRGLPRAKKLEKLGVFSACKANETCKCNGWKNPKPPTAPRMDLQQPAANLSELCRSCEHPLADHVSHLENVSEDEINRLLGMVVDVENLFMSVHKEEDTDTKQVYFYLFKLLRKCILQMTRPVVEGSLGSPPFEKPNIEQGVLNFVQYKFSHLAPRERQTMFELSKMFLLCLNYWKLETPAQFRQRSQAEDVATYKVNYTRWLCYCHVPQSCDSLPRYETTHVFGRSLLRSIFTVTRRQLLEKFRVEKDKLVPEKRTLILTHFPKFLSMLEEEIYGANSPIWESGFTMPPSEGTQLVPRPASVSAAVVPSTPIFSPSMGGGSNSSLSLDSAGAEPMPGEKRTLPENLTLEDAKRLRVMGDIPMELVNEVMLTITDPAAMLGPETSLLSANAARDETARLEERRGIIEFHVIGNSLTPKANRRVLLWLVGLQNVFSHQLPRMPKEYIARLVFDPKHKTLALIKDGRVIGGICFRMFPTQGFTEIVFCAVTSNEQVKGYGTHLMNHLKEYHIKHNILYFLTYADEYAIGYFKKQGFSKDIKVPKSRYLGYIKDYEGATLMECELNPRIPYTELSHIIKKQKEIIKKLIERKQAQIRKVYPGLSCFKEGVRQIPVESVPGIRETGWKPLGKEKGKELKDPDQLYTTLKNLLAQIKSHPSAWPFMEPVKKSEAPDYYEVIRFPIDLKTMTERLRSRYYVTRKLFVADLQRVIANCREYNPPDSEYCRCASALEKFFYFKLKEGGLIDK
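ThioGlo1-coupled HAT assay: 20nM GCN5L2, 70uM acetyl-CoA, 75uM H3(1-25) peptide, pH 7.5. Fluorescence read at 340/540nm at start and after 20 min at room temperature.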
BAZ2B inh: BAZ2B (human) inhibition. AlphaScreen BAZ2B-H3K14Ac peptide displacement. 360,000 compounds, 4.4% hits. Potency, µM (titrated, usually from 114 µM), without a hit: top-dose activity change, negative = inhibition, hits mostly inhibitors; note: potency is the fitted concentration of half-maximal effect; % is set by controls: 0 for no effect and ±100 for the full control effect; nearly all actives have a fitted effect of over 60% in size
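Compounds, titrated to a top concentration of 110 uM, were incubated 30 min at room temperature with preformed BAZ2B/acetyl-K14 H3 peptide complex (50 nM each). Proximity signal was measured by AlphaScreen after 20 min with beads.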
JMJD2A Tudor: blocks the human JMJD2A Tudor domain; AlphaScreen JMJD2A-Tudor / H3K4me3 peptide binding; Potency, µM (highest dose often 114 µM), for inactives: at the highest dose activity change, negative = inhibition, most hits filed as inhibitors; 390,000 compounds, 4.4% hits; note: potency is the fitted concentration of half-maximal effect; % is set by controls: 0 for no effect and ±100 for the full control effect; nearly all actives have a fitted effect of over 50% in size
PI5P4Ka inh: inhibitors of human PI5P4K alpha; P48426; PI5P4Kalpha enzyme, ADP-Glo luminescence, 60 min; active compounds read low; max response, %; 330,000 compounds, 1.2% hits; active = max response of -50% or lower; inconclusive = between -30% and -50%; inactive = -30% or higher; note: value at the top dose of about 77 µM; % is set by controls: 0 for no effect and ±100 for the full control effect
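Luminescence from ADP-Glo served as readout of PI5P4Kalpha activity in a qHTS format. Reaction: enzyme, substrate, compound, ATP at 5 microM final, 60 min at RT.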
HP1b chromo inh: blocks HP1-beta chromodomain binding to methylated histone tails; 390,000 compounds, 0.56% hits; AlphaScreen HP1-beta / biotin-H3K9me3 peptide binding; P83916; Potency, µM (doses to about 114 µM), for the others: at the highest dose activity change, negative = inhibition, usual class: inhibitors; AID 540317; note: potency is the fitted concentration of half-maximal effect; nearly all actives have a fitted effect of over 70% in size
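AlphaScreen: HP1-beta (50 nM) preformed 30 min with biotin-H3(1-18)K9me3 peptide (50 nM) in PBS pH 7.4, 0.01% Tween-20. Compound added for 30 min at RT, then streptavidin donor/nickel chelate acceptor beads (10 ug/mL) for 30 min.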
PLK1 PBD inh: inhibitors of human PLK1 polo-box domain binding; P53350; Plk1 PBD binding of FITC phosphopeptide, fluorescence polarization; Potency, µM, for inactives: max response, negative = inhibition, actives largely listed as inhibitors; 360,000 compounds, 2.8% hits; AID 720504; note: potency is the fitted concentration of half-maximal effect; series mostly up to about 57 µM; % is set by controls: 0 for no effect and ±100 for the full control effect; nearly all actives have a fitted effect of over 65% in size
TbPYK confirm: confirmation of Trypanosoma brucei pyruvate kinase inhibitors. shares compounds with PLK1 PBD inh. recombinant TbPYK, Kinase-Glo ATP luminescence. Potency, µM (top dose mostly 76.9 µM), inactives show at the top dose activity change, negative = inhibition, usual class: inhibitors. 890 compounds, 67% hits; note: potency is the fitted concentration of half-maximal effect; % is set by controls: 0 for no effect and ±100 for the full control effect; nearly all actives have a fitted effect of over 70% in size
TbPYK ADP-Glo: inhibits T. brucei pyruvate kinase in orthogonal ADP-Glo assay; 890 compounds, 62% hits; Potency, µM (series often up to 76.9 µM), inactives show at the highest dose activity change, negative = inhibition, usual class: inhibitors; AID 720584; recombinant TbPYK, ADP-Glo luminescence, 60 min; shares compounds with PLK1 PBD inh; note: potency is the fitted concentration of half-maximal effect; % is set by controls: 0 for no effect and ±100 for the full control effect; nearly all actives have a fitted effect of over 75% in size
The depositor's hits bear a star; ? = inconclusive; nt = no result shown; [ ] = remark or other dose. Unless noted, calls come from the whole dose curve; as a rule, active = well fitted curve in the direction sought with a large enough effect; inconclusive = small, poorly fitted or top-dose-only effect, or another doubt; inactive = no such curve, though single readings can be large; an effect the other way counts as inactive or inconclusive.

SMILES | KAT2A inh | BAZ2B inh | JMJD2A Tudor | PI5P4Ka inh | HP1b chromo inh | PLK1 PBD inh | TbPYK confirm | TbPYK ADP-Glo
CCOC(=O)C1=C(C)c2ccccc2N(C(=O)OC)C1(C)C(=O)OCC (centres undefined) | ? | nt | -2% | -29 | 51% | ? | 32µM* | 40µM*
CCCCCCC(=O)N(O)C1CC(=O)N(c2ccc(F)cc2)C1=O (centres undefined) | -23% | -8% | 50µM* | -25 | 35µM* | 27µM* | ? | ?
O=C1Nc2cc(C(=O)NCCCN3CCOCC3)ccc2S/C1=C/c1ccccc1F | 0% | -24% | -20% | -3 | 11% | -12% | nt | nt
CC(C)CCNC(=O)NC(=O)CSc1ccc(S(=O)(=O)N2CCOCC2)cn1 | -17% | -5% | -16% | -21 | -10% | ? | 16µM* | 14µM*
CC(=O)Oc1cccc(N2C(=O)C3C(C2=O)C2C=CC3C23CC3)c1 (centres undefined) | 0% | 1% | -11% | nt | 26% | -4% | nt | nt
CC1=NN(C(=O)CSCc2ccccc2)C(O)(c2ccc(Cl)cc2)C1 (centres undefined) | 1% | -3% | -9% | 1 | 34% | -6% | nt | nt
O=C(Nc1cc(F)cc(F)c1)c1ccc(NCCc2ccccc2)c([N+](=O)[O-])c1 | 1% | -26% | -11% | 2 | 32% | 32% | nt | nt
O=C(OCc1ccc(O)cc1)c1c(-c2ccsc2)oc2ccc(N3CCOCC3)cc12 | -29% | -1% | -5% | 4 | 88% | -8% | nt | nt
COc1ccc(-c2c(NC(=O)CC(C)C)n(C)c3ccccc3c2=O)cc1OC | 35% | 3% | -4% | 1 | 53% | -4% | nt | nt
CC(=O)C1=C(C)NC(SCC(N)=O)=C(C#N)C1C (centres undefined) | -5% | -8% | 13µM* | ? | ? | 21µM* | ? | ?
O=c1[nH]c(=S)[nH]c2nc(-c3ccccc3)cnc12 | nt | nt | 4% | ? | 33% | -20% | nt | nt
CCCCNC(=S)NCCN1CCN(C(=S)NCCCC)CC1 | 3% | -37% | -13% | 9 | 33% | -5% | nt | nt
CC(C)(C)c1ccc(C(=O)N/C(=C\c2ccco2)C(=O)Nc2ccccc2C(=O)O)cc1 | ? | 10% | -36% | ? | -2% | -19% | ? | -26%
CCn1c(C(=O)N2CCCC(C(=O)NCCc3ccc(C)cc3)C2)cc2sccc21 (centres undefined) | -1% | -9% | -30% | nt | 18% | 1% | 16µM* | 32µM*
CCc1ccc(C2NC(=S)NC3=C2C(=O)N(c2ccccc2OC)C(c2ccc(CC)cc2)N3)cc1 (centres undefined) | -6% | ? | -23% | nt | 18% | -5% | nt | nt
COC(=O)c1ccc(-n2c(C)cc(C(=O)COC(=O)C3=COCCO3)c2C)cc1 | -4% | nt | -19% | -3 | -2% | 3% | nt | nt
Clc1ccc(-c2nc3c4ccccc4ccn3c2Cc2ccsc2)cc1 | nt | nt | nt | 1 | nt | -7% | nt | nt
COc1cc(N=c2ssnc2Cl)c(OC)cc1Cl | 11µM* | 28µM* | 25µM* | -68* | 11µM* | 1.7µM* | 4.5µM* | 6.3µM*
CCOC(=O)c1ccc2c(c1)C1C=CCC1C(C(=O)OCC)N2 (centres undefined) | -9% | 45µM* | ? | ? | -7% | -17% | -27% | -16%
Nc1ccc2c(c1)C(=O)C(=O)c1ccccc1-2 | -19%[0.501 µM] | ? | ? | -27 | 20µM* | 1.5µM* | 14µM* | ?
Cc1ccsc1/C=N/Nc1nc(=O)[nH]nc1C | -17% | 32µM* | ? | ? | 30% | 1% | 18µM* | 8%
CCn1c2ccccc2c2cc(/C=N/n3cnnc3)ccc21 | -15% | 2% | -18% | nt | 15% | -9% | nt | nt
COc1ccc(/C=N/N2CCOCC2)cc1O | -1% | 0% | 0% | -6 | 34% | -1% | nt | nt
CCN(Cc1ccccc1)C(=O)COC(=O)[C@@H]1CCCN1C(=O)c1cccs1 | -9% | nt | -12% | 0 | 10%[57 µM] | -6% | nt | nt
O=C(N/N=C/c1ccc(N2CCCCC2)o1)c1ccccc1 | -5% | -9% | 50µM* | 1 | ? | ? | 32µM* | 32µM*
SMILES | KAT2A inh | BAZ2B inh | JMJD2A Tudor | PI5P4Ka inh | HP1b chromo inh | PLK1 PBD inh | TbPYK confirm | TbPYK ADP-Glo
CC(C)C(C)NC(=O)CSc1ccc(S(=O)(=O)N2CCOCC2)cn1 (centres undefined) | 4% | 6% | -1% | -2 | 25% | -11% | nt | nt
O=C(Nc1ccc(C(=O)N2CCCC2)cc1)c1ccccc1 | nt | nt | -13% | -28 | 55% | -6% | 28µM* | 8%
Cc1cc(Br)ccc1NC(=O)CN(C)C(=O)Cn1c(=O)cnc2ccccc21 | -8% | 79µM* | 18µM* | -27 | ? | -15% | ? | ?
CC(C)Oc1ccc(CN2CCC(n3nccc3NC(=O)CCc3ccccc3)CC2)cc1 | -23% | -11% | -17% | -1 | -2% | -7% | nt | nt
COc1ccc(O)c(-c2cc(-c3ccc(F)cc3)n[nH]2)c1 | -1% | ? | ? | 2 | 11% | -3% | nt | nt
Cc1ccc(Nc2nc3ccccc3s2)cc1 | -3% | -2% | -12% | 0 | 16% | -6% | nt | nt
CCN(CC)S(=O)(=O)c1ccc(C(=O)NC(=S)N(CCC#N)Cc2cccnc2)cc1 | -15% | 4% | -9% | -1 | 18% | -9% | 13µM* | 13µM*
CCOC(=O)c1ccccc1NC(=O)c1c(C)oc2ncnc(N3CCOCC3)c12 | 13% | 2%[57.1 µM] | -18% | nt | 48% | nt | nt | nt
CC1=C(C(N)=O)C(c2ccccc2[N+](=O)[O-])n2ncnc2N1 (centres undefined) | 9% | -1% | 40µM* | -4 | ? | 8.4µM* | 25µM* | ?
Cc1ccc(C2=NC(=O)/C(=C/c3cc(O)c(O)c(Br)c3)S2)cc1 | ? | 3.5µM* | 5µM* | -82* | 3.2µM* | ? | 32µM* | ?
O=C1/C(=C/c2ccc3c(c2)OCO3)SC(=S)N1CCC(=O)N(CCO)c1ccccc1 | nt | nt | nt | -10 | nt | -1% | nt | nt
COC(=O)/C(=N/Nc1ccccc1C)Sc1nnc(C(O)c2ccccc2)n1-c1ccccc1 (centres undefined) | -10% | -8% | -19% | -19 | 24% | -10% | 35µM* | 35µM*
CSc1ccccc1NC(=O)Cn1nc([N+](=O)[O-])c(Cl)c1C | 0% | -18% | -16% | -17 | 7% | ? | 20µM* | 20µM*
CC(=O)NCCNc1nc(NC(C)C)nc2cc(-c3ccccc3)sc12 | nt | nt | nt | -18 | nt | -5% | nt | nt
